ATXN2 expr inh = Primary qHTS for Inhibitors of ATXN expression; Potency, µM (series often up to 57 µM), actives largely listed as inhibitors; hit rate 0.72% among 360,000; HEK-293 ATXN2-luciferase reporter, luminescence, 24 h; note: nearly all actives have a fitted effect of over 55% in size
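ATXN2-luciferase reporter cells (luciferase flanked by upstream and downstream ATXN2 gene portions) were treated 24 h at 37 °C with compounds at up to 57 uM. SteadyGlo luminescence gave expression; GF-AFC fluorescence gave viability.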
IL1B secr inh = qHTS for Inhibitors of Inflammasome Signaling: IL-1-beta AlphaLISA Primary Screen. THP-1 LPS/ATP IL-1B secretion, AlphaLISA, 16 h; hits give low values. activity change, % at 57.5 µM. hit rate 4.7% among 360,000. AID 743279, 2014; in the data active = activity change below about -50%; inconclusive = mostly about -30% to -49%
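Secreted IL-1B measured by AlphaLISA bead assay after 16 h compound exposure of THP-1 cells; compounds (final up to 57.5 uM) added 1 h before LPS (250 ng/mL) and ATP (1.25 mM) stimulation; lower signal means less secretion.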
S2 tox = Viability Counterscreen for Primary qHTS for Inhibitors of ATXN expression. Potency, µM (top dose mostly 56.7 µM), usual class: cytotoxic. hit rate 0.49% among 400,000. S2 cells (HEK-293 line with an ATXN2-luciferase reporter) viability, CellTiter-Fluor protease fluorescence, 24 h. AID 651635, 2014; note: nearly all actives have a fitted effect of over 40% in size
HepG2 tox = qHTS for Inhibitors of TGF-b: Cytotox Counterscreen; HepG2 CAGA-GFP viability, ATP luminescence, 18 h; Potency, µM (doses to about 46.1 µM), most hits filed as cytotoxic; hit rate 0.76% among 410,000
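HepG2 CAGA-GFP cells (1000/well, DMEM with 1% FBS) received compound, then TGF-beta at 500 pg/mL final, and were incubated 18 hours at 37 degrees C. Viability was read by CellTiter-Glo luminescence. Media-only wells were set as complete cell-killing and DMSO as no toxicity.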
TGFb SMAD3 inh = qHTS for Inhibitors of TGF-b; hit rate 1.2% among 410,000; Potency, µM (doses to about 46.1 µM), most hits filed as inhibitors; HepG2 CAGA-GFP TGF-b/SMAD3 reporter, GFP fluorescence, 18 h; TGF-beta stimulated, 500 pg/mL final; AID 588855, 2011; note: nearly all actives have a fitted effect of over 65% in size
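TGF-beta reporter screen: HEPG2 CAGA-GFP, 1% FBS, 500 pg/mL TGF-beta final, 18 h; per-cell GFP summed per well; curves fitted and categorized by class.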
Hits are given with their value; i = inactive; ? = inconclusive; nt = no result shown; ! = a repeat was not active. A selection: hits, their analogues and other compounds. The true share with any hit is near 5.7%. Unless noted, calls come from the whole dose curve; as a rule, active = well fitted curve in the direction sought with a large enough effect; inconclusive = small, poorly fitted or top-dose-only effect, or another doubt; inactive = no such curve, though single readings can be large; an effect the other way counts as inactive or inconclusive.

SMILES	ATXN2 expr inh	IL1B secr inh	S2 tox	HepG2 tox	TGFb SMAD3 inh
O=S1(=O)NCC23CCC(CC21)O3 (centres undefined)	nt	nt	nt	i	i
O=C(CNC(=O)C1CCCCC1)OCC(=O)c1ccc(C2CCCCC2)cc1	nt	nt	nt	i	i
COc1ccc(Cl)cc1NC(=O)CN(C)C(=O)CN1C(=O)NC(C)(C)C1=O	i	i	i	i	i
Cc1cc(OCc2cc(C(=O)N3CCN(CC4CC4)CC3)no2)cc(C)c1Cl	i	i	i	i	i
CCCOc1cccc(C2c3c(oc4ccc(F)cc4c3=O)C(=O)N2c2nc(C)c(C(C)=O)s2)c1 (centres undefined)	i	nt	i	i	i
O=C(Cn1cnnn1)N[C@@H]1C(=O)N2C(C(=O)O)=C(CSc3nncs3)CS[C@H]12	nt	nt	i	nt	nt
O=[N+]([O-])c1ccccc1S(=O)(=O)N1CCN(c2nc(-c3cccs3)nc3ccccc23)CC1	nt	nt	nt	i	i
CCOc1ccc(OCCC(=O)N2CCN(S(=O)(=O)c3ccc(OCC)cc3)CC2)cc1	i	i	i	i	i
CCOC(=O)N1CCN(C(=O)C2CCN(C(=O)c3ccccc3C)CC2)CC1	?	-103	nt	i	?
Brc1ccc(OCCCCCN2CCOCC2)cc1	i	-59.0	i	i	i
Cc1ccc(C2CC(C(F)(F)F)n3nc(C(=O)NCc4c(C)nn(C)c4C)c(Cl)c3N2)cc1 (centres undefined)	?	i	i	i	13µM
COc1ccccc1CNC(=O)c1ccc2c(c1)nc(C)n2-c1cccc(C)c1	i	nt	i	i	i
CC(C)(C)C(=O)Cn1ncc(N2CCCC2)c(Br)c1=O	i	i	i	i	i
CCCNC(=O)C1(C)CCCN(CCC(=O)c2ccccc2)C1 (centres undefined)	i	?	i	14.1µM	15.8µM
O=C(c1ccc2c(c1)N(Cc1ccc(F)cc1)C(=O)c1ccccc1S2(=O)=O)N1CCN(Cc2ccccc2)CC1	i	nt	i	i	3.5µM
CC1=CC(=O)N(c2cccc3c(N4C(=O)C=C(C)C4=O)cccc23)C1=O	i	-81	i	i	i
COc1cc(NC(=O)c2ccccc2Cl)c(OC)cc1NC(=O)CN1CCOCC1	i	-74	i	i	i
Cn1cc(C(=O)c2ccc(Cl)cc2)cc1-c1nc2ccccc2n1C	?	-72	?	i	i
CCc1nc(-n2[nH]c(=O)c3ccccc3c2=O)c2c3c(sc2n1)CCCC3	i	i	i	i	?
COc1ccc(CNC(=O)C(=O)NCC(c2cccs2)S(=O)(=O)c2cccs2)cc1 (centres undefined)	i	nt	i	i	i
Oc1ccc(NCc2ccccc2OCc2ccccc2F)cc1	?	i	?	11µM!	10µM!
CCOc1ccc2c(c1)[N+](C)(C)C(C)(C)C=C2C	i	-55	i	i	i
CN(Cc1ccccc1)C(=O)c1ccc(CSc2nc3cccnc3n2Cc2ccccc2F)cc1	?	nt	nt	12.6µM	?
C=CCn1c(SCC(C)=O)nc2scc(-c3ccco3)c2c1=O	i	i	i	i	i
Cc1oc(-c2ccc(Cl)cc2)nc1CS(=O)CC(=O)NCCCN1CC(C)CC(C)C1 (centres undefined)	i	-70	i	i	?
SMILES	ATXN2 expr inh	IL1B secr inh	S2 tox	HepG2 tox	TGFb SMAD3 inh
COc1ccc(Cl)cc1NC(=O)c1cccc([N+](=O)[O-])c1O	?	i	?	i	11.2µM
CC(C)c1ccc(NC(=O)c2cc(S(=O)(=O)NCCC3=CCCCC3)ccc2F)cc1	?	nt	?	13µM	?
COc1ccc(Nc2nnc(-c3ccc(C)c(S(=O)(=O)N4CCN(C)CC4)c3)c3ccccc23)cc1	?	nt	?	i	14µM
CCCCN(CCCC)C1=Nc2ccccc2N/C1=C(/C#N)C(=O)OCC	?	i	i	i	i
CN(C)c1ccc(N=Nc2nccs2)cc1	nt	i	10µM	i	i
CCc1cccc(C)c1Nc1c(-c2ccsc2)nc2ncccn12	nt	nt	nt	i	?
C[N+]1(CC(=O)c2ccc(O)c(O)c2)CCOCC1	nt	nt	nt	i	i
COC1=Nc2ccccc2N2CCN=C12	i	i	i	i	i
Cc1ccc2oc(-c3ccc(C)c(NC(=O)C(C)(C)Oc4ccc(Cl)cc4)c3)nc2c1	i	nt	i	i	i

Assay outcomes: PubChem, National Center for Advancing Translational Sciences (NCATS)
